In PubChem BioAssay (NCATS):
Records with an inconclusive call do not appear. Values without a mark were called inactive. The source made the active and inactive calls. Calls follow the shape of the dose curve; as a rule, active = well fitted inhibition curve with a large enough effect; inconclusive = small, poorly fitted or top-dose-only effect; inactive = flat fitted curve, though single readings scatter.
% is scaled to controls: 0 for no effect and ±100 for the full control effect; potency is read from the fitted curve at half-maximal effect.

These molecules were tested on HaCat (assay: Cytotoxic Profiling of Annotated Libraries Using Quantitative High-Throughput Screening (AID 1296008; also: nearly all actives have a fitted effect of over 60% in size)). Settings: Five cell lines viability, CellTiter-Glo ATP luminescence, 48-72 h; max response: stronger effect = lower value.
Procedure, shortened: (§1)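 Compounds were pin-transferred onto cells and incubated 48 or 72 hr at 37 degree Celsius, 95% humidity. CellTiter-Glo was added, plates sat 10 min at room temperature, then ATP-coupled luminescence was imaged as the viability read-out.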
`OC[C@H]1O[C@@H](OC[C@H]2O[C@@H](OC/C=C/c3ccccc3)[C@H](O)[C@@H](O)[C@@H]2O)[C@@H](O)[C@@H]1O` gave a max response of -0.518%. `O=C(O)c1cc(-c2c(-c3ccccc3)nn3ccccc23)n[nH]c1=O` gave a max response of -37.3%. Work on `CCC(O)(C(=O)OCc1ccccc1NC(=O)CCC(=O)O)C(C)O` (configuration not stated) yielded a max response of -3.62%. With `CCC(CC)C(=O)Nc1sc2c(c1C#N)CCC(C(C)(C)CC)C2` (configuration not stated) the max response was 1.75%.

The molecules below were run on KB-3-1 in the same assay as above. Settings: Five cell lines viability, CellTiter-Glo ATP luminescence, 48-72 h; max response: stronger effect = lower value.
Procedure, shortened: as §1
With `COc1c2c(c(C)c3c1C(=O)OC3)OC1(C)CC(O)C(C(C)(C)O)C(C)(CCC(=O)O)C1C2` (configuration not stated) the outcome was “inactive”. Molecule `C1CCC[C@H]2CCCN3CC[C@@H](CCCCCC[C@@H]4CCCN5CC[C@@H](CC1)O[C@@H]45)O[C@@H]23` has a max response of 8.9%. `CC1C(=O)OCC2=CCN3CCC(OC(=O)C(C)(O)C1(C)O)C23` (configuration not stated) was tested, and the outcome was “inactive”. With `CC/C=C/CC1=C(CCCCC(CCC(=O)O)OC(C)=O)CCC1=O` (configuration not stated) the max response was -6.15%. `OC[C@@]1(O)CO[C@@H](OC[C@H]2O[C@@H](Oc3c[nH]c4ccccc34)[C@H](O)[C@@H](O)[C@@H]2O)[C@@H]1O` gave a max response of -0.625%. With `COc1ccc(C2(O)CCC(N3CC[C@@H](NC(=O)CNC(=O)c4cccc(C(F)(F)F)c4)C3)CC2)cn1` (some centres not stated) the max response was -12.4%. `COc1cc(OC)cc(C(=O)Nc2ccc(Cl)c(-c3nc4ccc(N(C)C)cc4[nH]3)c2)c1` gave a max response of 2.52%. `C[C@@H]1COCCN1c1cc(C2(S(C)(=O)=O)CC2)nc(-c2cccc3[nH]ccc23)n1` was tested, and the Potency was 2590 nM (active).
